Results published in PubChem BioAssay (NCI).
Compounds without any hit were thinned out: in the full panel of roughly 83,000, 20% have a hit.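 In brief: 96-well plates, 48 h treatment, single concentration, percent growth endpoint.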 Unmarked numbers belong to inactive results. Active and inactive are the calls of the source. The calls were made as follows: active = growth percent below 10; inactive = the rest.

Tests used:
Assay in all cases: NCI-60 one-dose screen, 48 h (100 = growth as untreated, 0 = no growth, -100 = all killed)
Settings in all cases: 10 µM unless noted
NCI-H23 lung = tested on: NCI-H23 lung
NCI-H226 lung = tested on: NCI-H226 lung
NCI-H322M lung = tested on: NCI-H322M lung
HOP-62 NSCLC = tested on: HOP-62 NSCLC
NCI-H460 lung = tested on: NCI-H460 lung
HOP-92 NSCLC = tested on: HOP-92 NSCLC
NCI-H522 lung = tested on: NCI-H522 lung
A549/ATCC NSCLC = tested on: A549/ATCC NSCLC
786-0 renal = tested on: 786-0 renal
COLO 205 colon = tested on: COLO 205 colon

## CN(C)c1ccc(/C=N/Nc2nc(N/N=C/c3ccc(N(C)C)cc3)nc(N3CCOCC3)n2)cc1
NCI-H23 lung
  growth: 99.3%
NCI-H226 lung
  growth: 93.5%
NCI-H322M lung
  growth: 100%
HOP-62 NSCLC
  growth: 106%
NCI-H460 lung
  growth: 16.7%
HOP-92 NSCLC
  growth: 109%
NCI-H522 lung
  growth: 98.9%
A549/ATCC NSCLC
  growth: 74.9%
786-0 renal
  growth: 84.6%

## O=C1[C@@H]2Cc3c([nH]c4ccccc34)[C@H](c3c(Cl)cccc3Cl)N2C(=O)CN1C1CCN(Cc2c(F)cccc2F)CC1
NCI-H23 lung
  growth: 92.9%
NCI-H226 lung
  growth: 78.7%
NCI-H322M lung
  growth: 89.1%
HOP-62 NSCLC
  growth: 92.9%
NCI-H460 lung
  growth: 55.6%
HOP-92 NSCLC
  growth: 75.9%
NCI-H522 lung
  growth: 93%
A549/ATCC NSCLC
  growth: 92.3%
786-0 renal
  growth: 99.2%

## CC(C)(C)CC(C)(C)n1nnnc1C(Nc1ccccc1)c1cc2cccc3ccc4cccc1c4c32 (stereo not given)
NCI-H23 lung
  growth: 82.3%
NCI-H226 lung
  growth: 84%
NCI-H322M lung
  growth: 91.5%
HOP-62 NSCLC
  growth: 86.1%
NCI-H460 lung
  growth: 81.7%
HOP-92 NSCLC
  growth: 49.7%
NCI-H522 lung
  growth: 72%
A549/ATCC NSCLC
  growth: 78.5%
786-0 renal
  growth: 88.4%

## CC(=O)NC(C)(C)C(=O)N1CCC[C@H]1C(=O)NC(C)(C)C(=O)N[C@@H](C)C(=O)NC(C)(C)C(=O)NC(C)(C)C(=O)N[C@@H](CCC(N)=O)C(=O)NC(C)(C)C(=O)N[C@H](C(=O)NC(C)(C)C(=O)NCC(=O)N[C@@H](CC(C)C)C(=O)NC(C)(C)C(=O)N1CCC[C@H]1C(=O)N[C@H](C(=O)NC(C)(C)C(=O)NC(C)(C)C(=O)N[C@@H](CCC(N)=O)C(=O)N[C@@H](CCC(N)=O)C(=O)N[C@H](CO)Cc1ccccc1)C(C)C)C(C)C
NCI-H23 lung
  growth: 21.1% [4.25 µM]
NCI-H226 lung
  growth: 29.8% [4.25 µM]
NCI-H322M lung
  growth: 71.1% [4.25 µM]
HOP-62 NSCLC
  growth: 41% [4.25 µM]
NCI-H460 lung
  growth: 29.9% [4.25 µM]
HOP-92 NSCLC
  growth: -10.1% [4.25 µM] (active)
NCI-H522 lung
  growth: 10.6% [4.25 µM]
A549/ATCC NSCLC
  growth: 26.7% [4.25 µM]
786-0 renal
  growth: 80.5% [4.25 µM]

## COc1cc(/C=N/n2cnc3oc(-c4ccccc4)cc3c2=N)cc(CN2CCCCC2)c1O
NCI-H23 lung
  growth: -56.4% (active)
NCI-H226 lung
  growth: -3.78% (active)
NCI-H322M lung
  growth: -1.45% (active)
HOP-62 NSCLC
  growth: -39.2% (active)
NCI-H460 lung
  growth: -72.7% (active)
HOP-92 NSCLC
  growth: 86.2%
NCI-H522 lung
  growth: -42.2% (active)
A549/ATCC NSCLC
  growth: -68.8% (active)
786-0 renal
  growth: -79.5% (active)
COLO 205 colon
  growth: 11.7%

## CSc1ccc(/C(=N/N=C(N)N)c2ccccc2)cc1
NCI-H23 lung
  growth: 29.2%
NCI-H226 lung
  growth: 50.6%
NCI-H322M lung
  growth: 50.9%
HOP-62 NSCLC
  growth: 49.3%
NCI-H460 lung
  growth: 6.46% (active)
HOP-92 NSCLC
  growth: 34.4%
NCI-H522 lung
  growth: 11.8%
A549/ATCC NSCLC
  growth: 27.4%
786-0 renal
  growth: 31%

## COC1=C(c2ccccc2)C(=O)C(OC)=C(c2ccccc2)C1=O
NCI-H23 lung
  growth: 100%
NCI-H226 lung
  growth: 95.5%
NCI-H322M lung
  growth: 106%
HOP-62 NSCLC
  growth: 89.9%
NCI-H460 lung
  growth: 106%
HOP-92 NSCLC
  growth: 97.6%
NCI-H522 lung
  growth: 83.8%
A549/ATCC NSCLC
  growth: 74.3%
786-0 renal
  growth: 99.2%

## C/C(=N/Nc1nc(N/N=C(/C)c2ccc([N+](=O)[O-])cc2)nc(N2CCOCC2)n1)c1ccc([N+](=O)[O-])cc1
NCI-H23 lung
  growth: 57.9%
NCI-H226 lung
  growth: 41.9%
NCI-H322M lung
  growth: 86.7%
HOP-62 NSCLC
  growth: 86.2%
NCI-H460 lung
  growth: 78.1%
HOP-92 NSCLC
  growth: 64.1%
NCI-H522 lung
  growth: 61.7%
A549/ATCC NSCLC
  growth: 73.9%
786-0 renal
  growth: 66.9%

## CCN(CC)CCN1C(=O)c2c(c3c4cc(Br)ccc4[nH]c3c3ccc4ccccc4c23)C1=O
NCI-H23 lung
  growth: -81.8% (active)
NCI-H226 lung
  growth: 60.8%
NCI-H322M lung
  growth: -92.3% (active)
HOP-62 NSCLC
  growth: -66.9% (active)
NCI-H460 lung
  growth: -65.8% (active)
HOP-92 NSCLC
  growth: -65.1% (active)
NCI-H522 lung
  growth: -41.9% (active)
A549/ATCC NSCLC
  growth: -80.1% (active)
786-0 renal
  growth: -85.9% (active)
COLO 205 colon
  growth: -3.78% (active)

## COc1cc2c3c(n(CCCNC4CCCC4)c(=O)c2cc1OC)-c1cc2c(cc1C3=O)OCO2
NCI-H23 lung
  growth: -62.8% (active)
NCI-H226 lung
  growth: 80.5%
NCI-H322M lung
  growth: 6.3% (active)
HOP-62 NSCLC
  growth: -78% (active)
NCI-H460 lung
  growth: -74.4% (active)
HOP-92 NSCLC
  growth: 103%
NCI-H522 lung
  growth: 54.6%
A549/ATCC NSCLC
  growth: -78.8% (active)
786-0 renal
  growth: -87.9% (active)

## CCOC(=O)c1c(NCC(=O)Nc2cccc(Cl)c2)sc2c1CCCC2
NCI-H23 lung
  growth: 66.5%
NCI-H226 lung
  growth: 69.8%
NCI-H322M lung
  growth: 91.4%
HOP-62 NSCLC
  growth: 78.6%
NCI-H460 lung
  growth: 92.5%
HOP-92 NSCLC
  growth: 96.3%
NCI-H522 lung
  growth: 65.9%
A549/ATCC NSCLC
  growth: 101%
786-0 renal
  growth: 106%

## CCN1C(=O)N(CC)C2SC(N/N=C/c3cccs3)=NC21 (stereo not given)
NCI-H23 lung
  growth: 25.8%
NCI-H226 lung
  growth: 36%
NCI-H322M lung
  growth: 46.6%
HOP-62 NSCLC
  growth: 32%
NCI-H460 lung
  growth: 3.74% (active)
HOP-92 NSCLC
  growth: -7.41% (active)
NCI-H522 lung
  growth: -47.9% (active)
A549/ATCC NSCLC
  growth: 20.3%
786-0 renal
  growth: 17.9%

## CN1CCN(c2ccc(C(=O)Nc3cccc(-c4cn(-c5ccc(S(N)(=O)=O)cc5)nn4)c3)cc2C(F)(F)F)CC1
NCI-H23 lung
  growth: 82.2%
NCI-H226 lung
  growth: 96.8%
NCI-H322M lung
  growth: 72%
HOP-62 NSCLC
  growth: 85.7%
NCI-H460 lung
  growth: 78.8%
HOP-92 NSCLC
  growth: 56.4%
NCI-H522 lung
  growth: 90.2%
A549/ATCC NSCLC
  growth: 91.5%
786-0 renal
  growth: 52.5%
COLO 205 colon
  growth: 85.3%
